We go through 153 variants from a collection of fitness landscapes (doi:10.1126/science.1257360).

Whole data set: some 140,000 sequences, median “enrichment ratio after two sorts for PhoP signalling” near 0, cut for the highest 2% near 11. This is one part of a sample in which the highest values are shown more often than they occur. Where only a bound is given, the exact number is not on record here.

The chains are these.
B1: PhoQ; a variant is named by its letters at X, in order, P23837 (parent)
chain: MKKLLRLFFPLSLRVRFLLATAAVVLVLSLAYGMVALIGYSVSFDKTTFRLLRGESNLFYTLAKWENNKLHVELPENIDKQSPTMTLIYDENGQLLWAQRDVPWLMKMIQPDWLKSNGFHEIEADVNDTSLLLSGDHSIQQQLQEVREDDDDAEMTHSVAVNVYPATSRMPKLTIVVVDTIPVELKSSYMVWSWFIYVLSANLLLVIPLLWVAAWWSLRPIEALAKEVRELEEHNRELLNPATTRELTSLVRNLNRLLKSERERYDKYRTTLTDLTHSLKTPLXXLQXXLRSLRSEKMSVSDAEPVMLEQISRISQQIGYYLHRASMRGGTLLSRELHPVAPLLDNLTSALNKVYQRKGVNISLDISPEISFVGEQNDFVEVMGNVLDNACKYCLEFVEISARQTDEHLYIVVEDDGPGIPLSKREVIFDRGQRVDTLRPGQGVGLAVAREITEQYEGKIVAGESMLGGARMEVIFGRQHSAPKDE

The variants in the assay derive from B1. The assay can be described thus: enrichment ratio after two sorts for PhoP signalling (ratio (wild type AVST 3.29)); higher = more functional. The note with it: with PhoP (E. coli).
Consider AHDV, for which the enrichment ratio was no more than 0.25. Under IAPL stands 0.723; under FWFH, no more than 0.25; under NRLH, no more than 0.25. In the case of YSSN, the enrichment ratio was no more than 0.25. Under TQIM stands 17.9; under SAGD, no more than 0.25; under SQIM, 20.8. Consider IQGH, for which the enrichment ratio was no more than 0.25. The value for TQGH was 18.9.

As to SLIM, the enrichment ratio is no more than 0.25. Under TQPM stands no more than 0.25; under TQGP, no more than 0.25; under SAGM, 12.9. The value for SAPM was 2.5; that for TQIV was 1.59; that for SNIM was no more than 0.25.

For YRHV, the enrichment ratio is no more than 0.25. Under SCLV stands 9.82. The value for QTDD was no more than 0.25; that for AISA was 10.4; that for AFMR was no more than 0.25. The value for MLCP was no more than 0.25; that for HKNV was no more than 0.25. Regarding RAQI, the enrichment ratio is no more than 0.25.

As for MIHT, the enrichment ratio is no more than 0.25.

DVMK: the enrichment ratio was no more than 0.25.

Regarding WFDE, the enrichment ratio is no more than 0.25.

As to HTHH, the enrichment ratio was no more than 0.25. The value for TQGG was 1.42; that for ADIM was no more than 0.25; that for TQGA was 2.57. Under YDIM stands no more than 0.25; under TQGQ, 28. For ATIM, the enrichment ratio turned out to be 19.5.

For TDIS, the enrichment ratio turned out to be 1.04.

With HSAY, the enrichment ratio was no more than 0.25. Under EAHH stands no more than 0.25. The value for YEYT was no more than 0.25; that for DFEY was no more than 0.25; that for KYCC was no more than 0.25. The value for SRCC was 0.803; that for WICC was no more than 0.25; that for KSCC was no more than 0.25. With SSTC, the enrichment ratio came to 10.3.

Take IQCC: the enrichment ratio is no more than 0.25. The value for NSCC was no more than 0.25.

Take SQCC: the enrichment ratio is 8.97. Under TSCC stands 17.3. SNCC: the enrichment ratio was 14.7. As to SICC, the enrichment ratio was 17.3. Under SSCC stands 17.1; under IFYT, no more than 0.25. As to FSGP, the enrichment ratio is no more than 0.25. Under NGLQ stands no more than 0.25; under YYFP, no more than 0.25.

As for FQCC, the enrichment ratio was no more than 0.25. Take YTCC: the enrichment ratio was no more than 0.25.

TTCC: the enrichment ratio turned out to be 11.5. Turning to GTCC, the enrichment ratio is no more than 0.25. Under TQCC stands 65.

With ITCC, the enrichment ratio is no more than 0.25. Under DWCC stands no more than 0.25; under CTCC, no more than 0.25; under STCC, 13.7.

With EYTF, the enrichment ratio was no more than 0.25.

Regarding NSIQ, the enrichment ratio is no more than 0.25.

HLYG: the enrichment ratio is no more than 0.25. Under PLPH stands no more than 0.25. The value for MDHD was no more than 0.25; that for IKKC was no more than 0.25. The value for ANVL was 13.9; that for AIIL was 1.11. With ANSL, the enrichment ratio came to 16.8. The value for ARSL was 0.309; that for ANIL was 22.8. The value for ANNL was 15.7; that for AHIL was no more than 0.25. The value for ADSL was no more than 0.25; that for ANYN was no more than 0.25; that for ADVL was 3.21. As to ANYM, the enrichment ratio stood at 0.253. Regarding HWVL, the enrichment ratio is no more than 0.25.

As to GFRD, the enrichment ratio was no more than 0.25. Under EGVS stands no more than 0.25. Under WVKG stands no more than 0.25; under NCEQ, no more than 0.25; under GGVL, 7.68. Turning to NKTR, the enrichment ratio was no more than 0.25. Under AWCL stands 0.642; under ADIL, 8.79; under ANCL, 21.8. The value for AQRL was no more than 0.25. On to TKIL, for which the enrichment ratio turned out to be 8.86.

For the variant AQCL, the enrichment ratio was determined as 16. Under AKCL stands 3.3; under AICL, 17.5; under WICL, no more than 0.25. For the variant AQEL, the enrichment ratio was no more than 0.25. Under AKIL stands 18.4; under NICL, 3.87; under EAPP, no more than 0.25.

For the variant VFQT, the enrichment ratio was no more than 0.25. Turning to VNLF, the enrichment ratio was no more than 0.25. The value for YIYL was no more than 0.25; that for IDEK was no more than 0.25; that for TVNP was no more than 0.25.

Take YDMC: the enrichment ratio is no more than 0.25. The value for WVMR was no more than 0.25. The value for KNDA was no more than 0.25; that for NLGK was no more than 0.25; that for IKGA was no more than 0.25. Under WTQR stands no more than 0.25; under AISG, 19; under AHSG, 6.86.

Consider ARSG, for which the enrichment ratio is no more than 0.25. The value for WISN was no more than 0.25; that for ACSN was 4.45; that for TIKN was no more than 0.25. As to ADSG, the enrichment ratio is 1.26. The value for ACSR was 7.12; that for ACSG was 12.3; that for TISN was 13.4.

Regarding KKSG, the enrichment ratio is no more than 0.25.

Take AVSG: the enrichment ratio was found to be 16.7. Under FHWW stands no more than 0.25; under EFGD, no more than 0.25. Under HEGI stands no more than 0.25; under PMHY, no more than 0.25. As for DEAG, the enrichment ratio is no more than 0.25. The value for PCRA was no more than 0.25.

In the case of MPIN, the enrichment ratio was no more than 0.25.

Regarding QRYD, the enrichment ratio is no more than 0.25. The value for DRYI was no more than 0.25. The value for RDAL was no more than 0.25.

On to KVFV, for which the enrichment ratio is no more than 0.25. For WISG, the enrichment ratio is no more than 0.25.

As for TISG, the enrichment ratio came out at 19.4. Under PISG stands no more than 0.25; under VGFY, no more than 0.25; under MQYW, no more than 0.25. Under SNLQ stands 15.3. Turning to TPLQ, the enrichment ratio is no more than 0.25. The value for SALQ was 17.5; that for DPLQ was no more than 0.25; that for KQLQ was no more than 0.25. The value for YALQ was 4.04; that for LNLQ was no more than 0.25; that for TMLQ was 12.2. In the case of SQLQ, the enrichment ratio was determined as 13.6. The value for SILQ was 6.96. The value for MMLQ was no more than 0.25; that for NMLQ was no more than 0.25.
